Bioassay records deposited in PubChem by Paczesny and Yang Labs, IUPUI and University of Michigan.
The entries come from a sample that favours hits as a whole.
ST2 IL33 inh: inhibitors of human ST2 (IL1RL1) binding to IL-33, primary screen, biochemical, AlphaLISA; AID 1259354, 2018; Interleukin-1 receptor-like 1 (Homo sapiens), Q01638; AlphaLISA ST2-Fc/biotin-IL-33 interaction, 1 h; actives 2.3% (n = 78,000); inhibition, % for hits at 17 µM; in the data active = inhibition above about 30%
Target sequence (Q01638 whole entry, looked up): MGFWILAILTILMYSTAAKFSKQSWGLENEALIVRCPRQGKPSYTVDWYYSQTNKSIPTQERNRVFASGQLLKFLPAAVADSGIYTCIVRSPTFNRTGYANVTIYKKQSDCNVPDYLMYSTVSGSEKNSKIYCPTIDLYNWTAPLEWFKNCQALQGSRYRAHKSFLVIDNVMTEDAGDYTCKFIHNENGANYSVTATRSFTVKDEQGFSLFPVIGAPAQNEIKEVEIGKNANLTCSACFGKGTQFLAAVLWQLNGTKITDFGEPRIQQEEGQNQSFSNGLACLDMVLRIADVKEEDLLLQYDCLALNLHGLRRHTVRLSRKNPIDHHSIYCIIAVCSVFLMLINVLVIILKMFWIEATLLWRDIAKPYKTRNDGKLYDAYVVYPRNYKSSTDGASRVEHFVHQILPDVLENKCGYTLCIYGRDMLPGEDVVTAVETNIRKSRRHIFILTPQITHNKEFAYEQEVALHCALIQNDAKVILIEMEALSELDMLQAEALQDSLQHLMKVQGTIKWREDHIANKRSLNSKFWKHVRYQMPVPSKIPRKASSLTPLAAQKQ
Numbers without * were called inactive; ! = repeats disagree.

How did CN(CC1CCN(CCc2cccc(C(F)(F)F)c2)CC1)C(=O)/C=C/c1cccnc1 do in these assays?
ST2 IL33 inh: inactive

How did Cc1c(CN(C)c2ccnc(C(=O)NCc3ccco3)c2)cnn1C do in these assays?
ST2 IL33 inh: inactive

What do the screens show for `CSc1ccc(C(Nc2ccccn2)c2ccc3cccnc3c2O)cc1` (configuration not stated)?
ST2 IL33 inh: 33%*

Results for Cc1ccc(S(=O)(=O)N2CCN(c3nc(C)cc(N4CCOCC4)n3)CC2)cc1 ?
ST2 IL33 inh: inactive

Results for N#Cc1c(NC(=O)c2cc(-c3ccccc3O)on2)sc2c1CCCC2 ?
ST2 IL33 inh: inactive

Results for COc1ccc(/C=C/C(=O)Nc2ccccc2C(=O)O)cc1OC ?
ST2 IL33 inh: inactive

What do the screens show for `COC(=O)c1c(NC(=O)CSc2nccn2C)sc2c1CCC(C(C)(C)C)C2` (configuration not stated)?
ST2 IL33 inh: 35%*

What do the screens show for `COc1cc(CN(C)C2CCN(C)CC2)cc([N+](=O)[O-])c1O`?
ST2 IL33 inh: inactive

Results for CNC(=O)c1cccnc1N1CCC(N2CCCC(C(=O)N3CCCC3)C2)CC1 (configuration not stated) ?
ST2 IL33 inh: 33%*

What do the screens show for `COC(=O)c1ccc(C2C(C(=O)OCc3ccccc3)=C(C)Nc3nnnn32)cc1` (configuration not stated)?
ST2 IL33 inh: inactive

How did NCC1CN(Cc2ccccc2Cn2cccn2)CCO1 (configuration not stated) do in these assays?
ST2 IL33 inh: inactive

How did CCOc1ccc(-c2cn(-c3ccc(Cl)cc3)c(=O)[nH]2)cc1Cl do in these assays?
ST2 IL33 inh: inactive

Results for O=c1/c(=C\c2ccc(-c3ccccc3[N+](=O)[O-])o2)sc2nc3ccccc3n12 ?
ST2 IL33 inh: inactive

What do the screens show for `CC1(C)Cc2c(sc(NC(=O)CO/N=C\c3ccccc3Cl)c2C#N)C(C)(C)N1`?
ST2 IL33 inh: inactive

How did Cc1cc(NS(=O)(=O)c2ccc3c(c2)CCC(=O)N3)ccc1Br do in these assays?
ST2 IL33 inh: inactive

Results for O=C(CSc1nc2ccccc2o1)Nc1ccccc1 ?
ST2 IL33 inh: inactive

What do the screens show for `CCOC(=O)C1C(=O)C=C(c2cccs2)CC1c1ccccc1OCC` (configuration not stated)?
ST2 IL33 inh: inactive

How did Cc1ccc(N2C(=O)CSC2c2ccccc2Cl)cc1 (configuration not stated) do in these assays?
ST2 IL33 inh: 32%*

Results for C=CCN(CC=C)C(=O)C(c1ccccc1)c1ccccc1 ?
ST2 IL33 inh: inactive

What do the screens show for `Cn1c2c(c(=O)n(C)c1=O)C(c1ccccc1)C1=C(N2)c2ccccc2C1=O` (configuration not stated)?
ST2 IL33 inh: inactive

How did CC1CCN(C(=O)c2ccc3c(c2)N(C)C(=O)C2CCCCN32)CC1 (configuration not stated) do in these assays?
ST2 IL33 inh: inactive

Results for COc1ccc2c(C)cc(SCC(=O)Nc3ccccc3Cl)nc2c1 ?
ST2 IL33 inh: inactive

Results for CCCOC(=O)C1=C(C)NC2=C(C(=O)CC(C)(C)C2)C1c1ccc2c(c1)OCO2 (configuration not stated) ?
ST2 IL33 inh: inactive

How did COc1ccc(C2C(C#N)=C(N)Oc3n[nH]c(-c4ccc(F)cc4)c32)cc1OC (configuration not stated) do in these assays?
ST2 IL33 inh: 31%*

How did C=CCn1c(=O)c(-c2ccc3ccccc3n2)cc2ccccc21 do in these assays?
ST2 IL33 inh: inactive

What do the screens show for `CC(C)(C)c1ccc(-c2csc(NC(=O)c3cc(=O)c4ccccc4o3)n2)cc1`?
ST2 IL33 inh: inactive

What do the screens show for `O=C(N[C@H]1CCN2C(=O)N(c3cccc(C(F)(F)F)c3)C(=O)[C@@H]2C1)c1ccncc1`?
ST2 IL33 inh: 56%*

What do the screens show for `O=C(Nc1ccccc1[N+](=O)[O-])c1cccc(S(=O)(=O)N2CCc3ccccc3C2)c1`?
ST2 IL33 inh: 40%*

Results for CN1CCC(N(C)Cc2ccc3c(c2)OCO3)CC1 ?
ST2 IL33 inh: inactive

Results for CC(C)N1CCC(NCc2cccnc2N(C)Cc2ccccc2)CC1 ?
ST2 IL33 inh: inactive

What do the screens show for `CC(NC(=O)c1cn(Cc2ccccc2Cl)nn1)c1cnn(C)c1` (configuration not stated)?
ST2 IL33 inh: inactive

How did O=C1CN(C(=O)c2nn(Cc3ccccc3)c3c2CN(C(=O)CCc2cccs2)CC3)CCN1 do in these assays?
ST2 IL33 inh: inactive

What do the screens show for `O=C(c1ccc([N+](=O)[O-])cc1)N1CCN(c2ccccc2F)CC1`?
ST2 IL33 inh: inactive

How did Cc1nc2c(C(=O)O)cnn2c(C)c1Cc1c(F)cccc1Cl do in these assays?
ST2 IL33 inh: inactive

Results for CC(=O)N1CCC(C(=O)N[C@H]2CCN3C(=O)N(c4cccc(C(F)(F)F)c4)C(=O)[C@@H]3C2)CC1 ?
ST2 IL33 inh: inactive
